The source of these data is PubChem BioAssay AID1508633 (National Center for Advancing Translational Sciences (NCATS), 2021).

Records with an inconclusive call do not appear. Calls of active or inactive are those of the source. The call rests on the fitted dose curve; in most records, active means well fitted inhibition curve with a large enough effect; inconclusive means small, poorly fitted or top-dose-only effect; inactive means no such curve, though single readings can be large or run the other way. Where a SMILES comes first, the peptide text is derived from it. [ ]: non-standard residue; d: D form. The star is where a group is joined. Cbz = O=C(OCc1ccccc1)*; Nva = CCC[CH](N)C(=O)O

This experiment relates to zebrafish ABCB5 (Abcb5) multidrug transporter. In words: qHTS for characterization and localization of zebrafish homologs of the human ABCB1 multidrug transporter: ABCB5 transfected cells. As to conditions: CellTiter-Glo luminescence viability, 72 h; series mostly up to 46.1 µM. The text has this: The zebrafish has emerged as a potential model to study the blood-brain barrier (BBB) given its similarities with mammalian systems. However, little information has been available with regard to homologous ATP-binding cassette transporters expressed at the zebrafish BBB. Two transporters that are highly expressed at the human BBB are P-glycoprotein (P-gp, encoded by the ABCB1 gene) and ABCG2 (encoded by the ABCG2 gene). In this study, we focus on characterization of P-gp homologs in the zebrafish, which has two genes that are homologous to human ABCB1 - abcb4 and abcb5. We generated stably-transfected cell lines to determine their substrate specificities. […] Zebrafish abcb4 also colocalized with claudin 5 expression in brain endothelial cells.
A high-throughput screen was performed as previously described on empty vector transfected cells, P-gp-overexpressing MDR-19 cells and cells transfected with full-length zebrafish abcb4 (ZF Abcb4) or abcb5 (ZF Abcb5). Briefly, cells were plated into 1536-well plates at a density of 500 cells/well in 5 uL media. P-gp substrate compounds (approximately 90) selected from our previous study were then added at varying concentrations using a 1536-head pin tool (Kalypsis, San Diego, CA) and plates were incubated at 37C in 5% CO2 for 72 h. CellTiter-Glo reagent (Promega) was dispensed into the wells, incubated for 5 min and luminescence was read on a ViewLux instrument (Perkin-Elmer).
Cytotoxic compounds were defined as those that yielded a curve class of -1.1, -1.2, -2.1, -2.2, -2.3, or -2.4, a maximum response of >50% and an AC50 of < 10 uM. All compounds from screening analysis were tested in Vector (empty vector control), MDR-19 (P-gp overexpressing), zebrafish abcb4 (ZF Abcb4) and abcb5 (ZF Abcb5) expression cell lines.
1. Tobie D Lee, Olivia W Lee, Kyle R Brimacombe, Lu Chen, Rajarshi Guha, Sabrina Lusvarghi, Bethilehem G Tebase, Carleen Klumpp-Thomas, Robert W Robey, Suresh V Ambudkar, Min Shen, Michael M Gottesman, Matthew D Hall. A High-Throughput Screen of a Library of Therapeutics Identifies Cytotoxic Substrates of P-glycoprotein. Mol Pharmacol. 2019, Nov;96(5):629-640.
(qHTS replaces the single test concentration by a dilution series.)
On to `Cc1[nH]c2ccccc2c1CCNCc1ccc(/C=C/C(=O)NO)cc1`, for which the Potency was 0.59 µM (active). In the case of `N=C(N)c1ccc(OCCCCCOc2ccc(C(=N)N)cc2)cc1`, the Potency is 13.2 µM (active).

Regarding `CCc1cccc(CC)c1NC(=O)N1Cc2[nH]nc(NC(=O)c3ccc(N4CCN(C)CC4)cc3)c2C1`, the Potency entry is “inactive”. The same measure, in the same setting: under `CCC(C)C(=O)OC1CC(O)C23C4OCC5(C(O)CC2C1(C)C(O)O4)C3C(=O)C(O)C1(C)C(O)(c2ccoc2)CC2OC251` (stereo not given) stands “inactive”; under `C=CCn1c(=O)c2cnc(Nc3ccc(N4CCN(C)CC4)cc3)nc2n1-c1cccc(C(C)(C)O)n1`, 2.35 µM (active); under `CCCCc1nc2cc(C=CC(=O)NO)ccc2n1CCN(CC)CC`, 7.43 µM (active).

Regarding `CC1(C)CC(NC(=O)C(=O)Nc2ccc(Br)cc2)CC(C)(C)N1`, the Potency result is “inactive”. Still for that read-out and setting: with `CCS(=O)(=O)c1cccc(-c2cc(C(=O)NC3CCN(C)CC3)c(C)c3[nH]c4ncc(C)cc4c23)c1` the entry was “inactive”.

Regarding `C/C=C1/NC(=O)C2CSSCCC=CC(CC(=O)NC(C(C)C)C(=O)N2)OC(=O)C(C(C)C)NC1=O` (stereo not given), the Potency was 2.09 µM (active). Regarding `CN(C)CCN(C)C(=O)c1ccc(NC(=O)Nc2ccc(-c3nc(N4CCOCC4)c4ccn(CC(F)(F)F)c4n3)cc2)cc1`, the Potency is 2.35 µM (active). As to `NC(=O)Nc1cc(-c2ccc(CN3CCOCC3)c(F)c2)sc1C(=O)N[C@H]1CCCNC1`, the Potency is 1.48 µM (active). The same measure, in the same setting: with `Cc1cc(Nc2cc(NC(=O)c3c(Cl)cccc3Cl)ccn2)nc(N)n1` the figure was 7.43 µM (active); with `Cc1ccc(C(=O)N(CCCN)C(c2nc3cc(Cl)ccc3c(=O)n2Cc2ccccc2)C(C)C)cc1` (stereo not given), 23.5 µM (active); with `CN(C)C1CCN(C(=O)c2ccc(NC(=O)Nc3ccc(-c4nc(N5CCOCC5)nc(N5CCOCC5)n4)cc3)cc2)CC1`, 7.43 µM (active). Still for that read-out and setting: under `CC(=O)OC1C(=O)C2(C)C(O)CC3OCC3(OC(C)=O)C2C(OC(=O)c2ccccc2)C2(O)CC(OC(=O)C(O)C(NC(=O)c3ccccc3)c3ccccc3)C(C)=C1C2(C)C` (stereo not given) stands “inactive”; under `CC[C@@]1([C@@H]2O[C@@H]([C@H]3O[C@@](O)(CO)[C@H](C)C[C@@H]3C)C[C@@H]2C)CC[C@H]([C@]2(C)CC[C@]3(C[C@H](O)[C@@H](C)[C@@H]([C@@H](C)[C@@H](OC)[C@H](C)C(=O)O)O3)O2)O1`, 2.64 µM (active); under `COc1cc2c(NC3CCN(C(C)C)CC3)nc(N3CCCN(C)CC3)nc2cc1OCCCN1CCCC1`, “inactive”. `Cc1cc(N)c2ccccc2[n+]1CCCCCCCCCC[n+]1c(C)cc(N)c2ccccc21`: the Potency is 8.33 µM (active). On the same count and under the same terms, with `CCn1nnc2c(N3CCOCC3)nc(-c3ccc(NC(=O)Nc4ccc(C(=O)N5CCN(C)CC5)cc4)cc3)nc21` the figure was 1.87 µM (active).

On to `CC(NCc1ccc2c(c1)nc(NC(=O)c1ccc(-c3cn[nH]c3)s1)n2CC(C)(C)O)C(C)(C)C` (stereo not given), for which the Potency is 3.72 µM (active). Same read-out and setting: with `Oc1ccc(-c2ccc(-c3cc(Nc4cccc(CNC5CC5)c4)n[nH]3)cc2)c(O)c1` the figure was 5.26 µM (active); with `CC(=O)C1(O)Cc2c(O)c3c(c(O)c2C(OC2CC(N)C(O)C(C)O2)C1)C(=O)c1c(O)cccc1C3=O` (stereo not given), 0.059 µM (active); with `CCN(CC)Cc1ccc(C(=O)N(CCc2ccccc2OC)[C@@H]2CCNC2)cc1`, “inactive”. As for `Cc1ccc(C(=O)N(CCCN)[C@@H](c2oc3cc(Cl)ccc3c(=O)c2Cc2ccccc2)C(C)C)cc1`, the Potency is 23.5 µM (active). Same read-out and setting: under `CN(C)C/C=C/C(=O)Nc1cccc(C(=O)Nc2ccc(Nc3nccc(-c4cccnc4)n3)cc2)c1` stands 14.8 µM (active).

On to `Cc1ccc(-c2ncn(-c3ccc(Nc4nccc(-c5cccc(N6CCOCC6)c5)n4)cc3)n2)cn1`, for which the Potency is 5.9 µM (active). Still for that read-out and setting: under `CC[C@@H]1C(=O)N(C)c2cnc(Nc3ccc(C(=O)NC4CCN(C)CC4)cc3OC)nc2N1C1CCCC1` stands 1.32 µM (active); under `CC[C@@H]1C(=O)N(C)c2cnc(Nc3ccc(C(=O)NC4CCC(N5CCN(CC6CC6)CC5)CC4)cc3OC)nc2N1C(C)C` (stereo not given in full), 1.32 µM (active); under `CCN(CCCO)CCCOc1ccc2c(Nc3cc(CC(=O)Nc4cccc(F)c4)[nH]n3)ncnc2c1`, “inactive”. Turning to `CCCC(C=O)NC(=O)C(CC(C)C)NC(=O)C(CC(C)C)NC(=O)OCc1ccccc1` (stereo not drawn) (Cbz-Leu-Leu-[Nva]-aldehyde; configuration not given here), the Potency is 1.87 µM (active). On the same count and under the same terms, under `C[C@@]12O[C@@H](C[C@]1(O)CO)n1c3ccccc3c3c4c(c5c6ccccc6n2c5c31)CNC4=O` stands 5.26 µM (active); under `CN(C)c1ccc(C(=C2C=CC(=[N+](C)C)C=C2)c2ccc(N(C)C)cc2)cc1`, 0.935 µM (active); under `COc1cc(C(=O)NC2CCN(C)CC2)ccc1Nc1ncc2c(n1)N(C1CCCC1)CC(F)(F)C(=O)N2C`, 1.18 µM (active).

Take `COC[C@H](NC(=O)c1cnc(C)s1)C(=O)N[C@@H](COC)C(=O)N[C@@H](Cc1ccccc1)C(=O)[C@@]1(C)CO1`: the Potency is 0.166 µM (active). Still for that read-out and setting: under `COc1cc2ncn(-c3cc(OCc4ccccc4C(F)(F)F)c(C(N)=O)s3)c2cc1OC` stands 6.79 µM (active).

For the compound `C#CCN(Cc1cc2c(=O)n(C)c(CN3CCN(C)CC3)nc2cc1Cl)c1ccc(C(=O)NCc2cccnc2)cc1`, the Potency entry was “inactive”. On the same count and under the same terms, under `C[C@@H](Oc1cc(-n2cnc3ccc(CN4CCN(C)CC4)cc32)sc1C(N)=O)c1ccccc1C(F)(F)F` stands 4.18 µM (active); under `CC(C)C[C@H](NC(=O)[C@@H](NC(=O)c1cccc(-c2ccccc2)n1)[C@@H](C)O)B(O)O`, 0.118 µM (active). Same read-out and setting: with `C#Cc1cccc(Nc2ncnc3cc(OC)c(OCCCCCCC(=O)NO)cc23)c1` the figure was 8.33 µM (active). For the compound `C[C@@H]1O[C@@H](O[C@H]2[C@@H](OC(=O)[C@]34CCC(C)(C)CC3C3=CCC5[C@@]6(C)C[C@H](O)[C@H](O[C@@H]7O[C@H](CO)[C@@H](O)[C@H](O)[C@H]7O[C@@H]7OC[C@@H](O)[C@H](O)[C@H]7O)[C@@](C)(C(=O)O)C6CC[C@@]5(C)[C@]3(C)CC4)OC[C@H](O)[C@@H]2O)[C@H](O)[C@H](O)[C@H]1O[C@@H]1OC[C@@H](O)[C@H](O)[C@H]1O` (stereo not given in full), the activity, negative = inhibition is -6.88% [at 8.96 µM] (inactive).
